# Measurements as given in article PMC7862700, “An all-to-all approach to the identification of sequence-specific readers for epigenetic DNA modifications on cytosine”.
# What was measured:
# Experiment in all cases: DAPPL (digital affinity profiling via proximity ligation, sequencing); 10 mM Tris-HCl pH 7.5, 50 mM NaCl, 1 mM DTT, 4% glycerol, room temperature, 30 min; GST-TFs on glutathione beads, 16-mer random dsDNA library, 0.1% formaldehyde crosslink after washing; high values mean tight binding
# Conditions in all cases: protein: recombinant; tags: N-terminal GST; dsDNA, one strand shown
# FLI1 = biological target: T1, FLI1 (Homo sapiens, UniProt Q01543 1-452)
# T1 sequence: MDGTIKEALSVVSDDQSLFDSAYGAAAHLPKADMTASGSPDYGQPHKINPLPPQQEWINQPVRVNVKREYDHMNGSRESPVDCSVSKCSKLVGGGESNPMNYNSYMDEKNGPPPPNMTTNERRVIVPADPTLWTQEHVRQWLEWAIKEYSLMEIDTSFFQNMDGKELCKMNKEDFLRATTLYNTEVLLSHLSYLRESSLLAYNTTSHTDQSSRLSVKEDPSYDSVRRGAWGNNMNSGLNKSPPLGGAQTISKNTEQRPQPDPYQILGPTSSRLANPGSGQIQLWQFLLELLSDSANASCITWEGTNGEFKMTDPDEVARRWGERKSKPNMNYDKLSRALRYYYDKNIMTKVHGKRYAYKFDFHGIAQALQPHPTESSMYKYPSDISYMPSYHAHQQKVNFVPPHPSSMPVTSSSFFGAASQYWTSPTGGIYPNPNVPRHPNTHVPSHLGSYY
# How it was run: (§1)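 Human transcription factors fused to GST were expressed in yeast, captured on glutathione beads, given DNA barcodes and pooled with a GST-only negative control. Pools were incubated with 200 nmole of a 16-mer random double-stranded DNA library in Tris/NaCl/DTT/glycerol buffer at room temperature for 30 min. They were then washed, crosslinked with 0.1% formaldehyde, proximity-ligated (BsaI/T4 ligase, 1 h, 37 °C), PCR-amplified and sequenced on an Illumina NextSeq500. Binding signal is each 6-mer's read frequency for a factor divided by its frequency for the GST control.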
# ELK1 = biological target: T2, ELK1 (Homo sapiens, UniProt P19419 1-428)
# T2 sequence: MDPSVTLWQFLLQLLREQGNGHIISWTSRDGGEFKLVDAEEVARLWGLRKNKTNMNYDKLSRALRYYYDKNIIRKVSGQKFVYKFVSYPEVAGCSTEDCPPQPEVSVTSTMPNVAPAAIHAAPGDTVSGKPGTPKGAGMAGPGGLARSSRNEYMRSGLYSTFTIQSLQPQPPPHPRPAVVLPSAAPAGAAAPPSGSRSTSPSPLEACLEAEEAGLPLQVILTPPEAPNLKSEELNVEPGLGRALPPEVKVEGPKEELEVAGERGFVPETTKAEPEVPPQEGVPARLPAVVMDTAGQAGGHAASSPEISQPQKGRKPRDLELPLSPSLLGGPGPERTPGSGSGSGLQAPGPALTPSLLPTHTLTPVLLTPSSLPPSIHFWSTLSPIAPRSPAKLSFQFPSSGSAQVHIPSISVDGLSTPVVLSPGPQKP
# How it was run: as §1
# GABPA = biological target: T3, GABPA (Homo sapiens, UniProt Q06546 1-454)
# T3 sequence: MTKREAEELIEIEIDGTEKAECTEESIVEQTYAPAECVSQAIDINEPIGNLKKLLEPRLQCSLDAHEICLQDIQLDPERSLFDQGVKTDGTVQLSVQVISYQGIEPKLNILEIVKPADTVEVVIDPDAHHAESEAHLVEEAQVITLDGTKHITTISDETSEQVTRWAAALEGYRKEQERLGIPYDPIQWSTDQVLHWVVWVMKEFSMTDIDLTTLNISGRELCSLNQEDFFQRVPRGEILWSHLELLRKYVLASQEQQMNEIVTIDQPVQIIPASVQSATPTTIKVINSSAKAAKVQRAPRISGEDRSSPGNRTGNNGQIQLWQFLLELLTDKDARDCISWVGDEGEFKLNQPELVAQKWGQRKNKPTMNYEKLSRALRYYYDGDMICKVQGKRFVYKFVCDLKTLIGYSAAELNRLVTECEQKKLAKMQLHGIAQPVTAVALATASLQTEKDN
# How it was run: as §1
# ERG = biological target: T4, ERG (Homo sapiens, UniProt P11308 1-479)
# T4 sequence: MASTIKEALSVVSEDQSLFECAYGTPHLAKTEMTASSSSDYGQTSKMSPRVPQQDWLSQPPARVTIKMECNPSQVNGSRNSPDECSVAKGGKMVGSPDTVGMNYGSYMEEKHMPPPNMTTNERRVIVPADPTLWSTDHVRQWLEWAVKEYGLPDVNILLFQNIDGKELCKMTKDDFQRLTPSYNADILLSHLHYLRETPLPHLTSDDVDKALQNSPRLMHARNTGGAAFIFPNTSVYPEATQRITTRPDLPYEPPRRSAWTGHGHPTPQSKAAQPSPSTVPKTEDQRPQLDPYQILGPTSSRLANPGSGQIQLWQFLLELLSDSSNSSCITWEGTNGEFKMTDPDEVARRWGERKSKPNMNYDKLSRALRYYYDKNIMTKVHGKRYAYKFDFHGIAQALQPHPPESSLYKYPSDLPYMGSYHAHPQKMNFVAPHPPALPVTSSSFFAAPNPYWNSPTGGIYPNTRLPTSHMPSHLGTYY
# How it was run: as §1
# ELF1 = ELF1 (Homo sapiens, UniProt P32519 1-619)
# How it was run: as §1
# EHF = biological target: T5, EHF (Homo sapiens, UniProt Q9NZC4 1-300)
# T5 sequence: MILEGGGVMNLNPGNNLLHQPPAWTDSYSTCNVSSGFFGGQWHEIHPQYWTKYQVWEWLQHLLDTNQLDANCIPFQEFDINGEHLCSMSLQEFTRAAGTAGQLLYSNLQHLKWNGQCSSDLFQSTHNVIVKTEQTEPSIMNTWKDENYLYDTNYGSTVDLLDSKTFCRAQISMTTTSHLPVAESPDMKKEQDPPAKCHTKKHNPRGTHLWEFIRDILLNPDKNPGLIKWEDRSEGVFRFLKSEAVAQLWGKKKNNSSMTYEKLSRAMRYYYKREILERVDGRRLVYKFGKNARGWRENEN
# How it was run: as §1
# SPI1 = SPI1 (Homo sapiens, UniProt P17947 1-270)
# How it was run: as §1
# SPIB = SPIB (Homo sapiens, UniProt Q01892 1-262)
# How it was run: as §1
# ELK3 = biological target: T6, ELK3 (Homo sapiens, UniProt P41970 1-407)
# T6 sequence: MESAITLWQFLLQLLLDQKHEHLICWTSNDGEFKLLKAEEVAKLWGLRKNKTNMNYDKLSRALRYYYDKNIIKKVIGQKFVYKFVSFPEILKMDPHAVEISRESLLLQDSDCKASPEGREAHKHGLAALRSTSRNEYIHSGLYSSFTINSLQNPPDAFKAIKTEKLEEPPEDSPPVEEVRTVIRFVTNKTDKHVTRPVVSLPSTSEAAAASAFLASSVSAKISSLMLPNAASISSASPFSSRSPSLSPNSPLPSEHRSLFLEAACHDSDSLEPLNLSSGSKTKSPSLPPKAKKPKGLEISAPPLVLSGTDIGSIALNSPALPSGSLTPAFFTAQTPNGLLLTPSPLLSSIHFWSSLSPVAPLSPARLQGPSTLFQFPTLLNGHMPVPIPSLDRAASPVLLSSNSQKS
# How it was run: as §1
# SPIB, sequence (Q01892 whole entry): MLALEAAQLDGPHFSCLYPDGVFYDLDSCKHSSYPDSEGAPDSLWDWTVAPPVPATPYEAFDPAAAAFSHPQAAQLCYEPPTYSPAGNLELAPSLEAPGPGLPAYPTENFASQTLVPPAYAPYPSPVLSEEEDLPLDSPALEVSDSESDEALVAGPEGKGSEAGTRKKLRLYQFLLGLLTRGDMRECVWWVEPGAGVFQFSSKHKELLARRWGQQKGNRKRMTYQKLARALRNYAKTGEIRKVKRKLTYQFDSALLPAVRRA
# ELF1, sequence (P32519 whole entry): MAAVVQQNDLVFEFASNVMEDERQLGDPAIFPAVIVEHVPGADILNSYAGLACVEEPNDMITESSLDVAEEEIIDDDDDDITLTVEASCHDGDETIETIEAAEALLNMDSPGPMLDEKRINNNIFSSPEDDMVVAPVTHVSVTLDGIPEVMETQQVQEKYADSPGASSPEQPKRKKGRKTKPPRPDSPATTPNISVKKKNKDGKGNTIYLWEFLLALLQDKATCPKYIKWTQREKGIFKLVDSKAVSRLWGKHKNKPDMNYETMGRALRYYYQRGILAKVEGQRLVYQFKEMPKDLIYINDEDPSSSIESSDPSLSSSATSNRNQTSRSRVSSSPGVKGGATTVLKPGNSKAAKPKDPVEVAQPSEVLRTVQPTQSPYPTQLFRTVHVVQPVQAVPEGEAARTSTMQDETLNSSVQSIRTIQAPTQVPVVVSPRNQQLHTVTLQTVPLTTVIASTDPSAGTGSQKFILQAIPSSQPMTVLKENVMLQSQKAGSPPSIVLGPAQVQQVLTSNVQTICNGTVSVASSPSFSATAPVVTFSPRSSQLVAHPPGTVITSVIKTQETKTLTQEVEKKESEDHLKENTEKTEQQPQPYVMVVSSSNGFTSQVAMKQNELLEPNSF
sequence,measurement,setting,value
CTGCTT,binding signal,FLI1,"1.69 fold enrichment (6-mer frequency, TF over GST control)"
same,binding signal,ELK1,"1.57 fold enrichment (6-mer frequency, TF over GST control)"
same,binding signal,GABPA,"1.59 fold enrichment (6-mer frequency, TF over GST control)"
same,binding signal,ERG,"1.6 fold enrichment (6-mer frequency, TF over GST control)"
same,binding signal,ELF1,"1.65 fold enrichment (6-mer frequency, TF over GST control)"
same,binding signal,EHF,"1.88 fold enrichment (6-mer frequency, TF over GST control)"
same,binding signal,SPI1,"1.75 fold enrichment (6-mer frequency, TF over GST control)"
same,binding signal,SPIB,"1.54 fold enrichment (6-mer frequency, TF over GST control)"
same,binding signal,ELK3,"1.58 fold enrichment (6-mer frequency, TF over GST control)"
